Source: PubChem BioAssay AID1851 (National Center for Advancing Translational Sciences (NCATS), 2009)
In all, about 16,000 compounds went through this assay and about 5,700 (36%) were called active. Inconclusive results (about 24%) are left out. Calls come from the whole dose curve; as a rule, active = well fitted curve in the direction sought with a large enough effect; inconclusive = small, poorly fitted or top-dose-only effect, or effect the other way; inactive = no such curve, though single readings can be large or run the other way. The list shows a part of the results.

Target: Cytochrome P450 1A2 (Homo sapiens) (UniProt P05177)
Assay: Cytochrome panel assay with activity outcomes
Conditions: recombinant CYP, pro-luciferin dealkylation, luminescence, p450-cyp1a2; series mostly up to 57.1 µM
% is set by controls: 0 for no effect and ±100 for the full control effect.

Cytochrome P450 1A2 (Homo sapiens), sequence (P05177 whole entry, looked up): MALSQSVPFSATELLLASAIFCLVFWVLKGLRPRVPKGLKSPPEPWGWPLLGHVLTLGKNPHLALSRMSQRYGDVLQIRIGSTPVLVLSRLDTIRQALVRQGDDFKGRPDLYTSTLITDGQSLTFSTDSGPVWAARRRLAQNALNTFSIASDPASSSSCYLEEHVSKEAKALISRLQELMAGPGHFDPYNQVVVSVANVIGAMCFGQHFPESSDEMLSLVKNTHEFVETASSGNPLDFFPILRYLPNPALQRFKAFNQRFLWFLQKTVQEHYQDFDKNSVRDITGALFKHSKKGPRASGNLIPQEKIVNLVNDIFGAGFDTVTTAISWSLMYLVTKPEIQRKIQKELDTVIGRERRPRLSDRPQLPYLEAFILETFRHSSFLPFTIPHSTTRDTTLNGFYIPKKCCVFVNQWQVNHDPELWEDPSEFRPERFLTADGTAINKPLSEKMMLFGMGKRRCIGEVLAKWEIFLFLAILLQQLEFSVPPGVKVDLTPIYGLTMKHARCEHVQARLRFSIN

| Structure (SMILES) | activity, negative = inhibition | AC50 |
| --- | --- | --- |
| O=C(c1cc(C(F)(F)F)cc(C(F)(F)F)c1)N1CCC2(CCCN(Cc3nccs3)C2)CC1 |  | inactive |
| COc1ccc(C)cc1NC(=O)CCC(=O)Nc1nnc(C(F)(F)F)s1 |  | inactive |
| Cc1nnc(-c2cnn(-c3ccccc3)c2N)n1Cc1ccccc1 |  | 14100 nM (active) |
| CCc1nc(SCC(=O)N2CCCc3ccccc32)c2oc3ccccc3c2n1 |  | 1260 nM (active) |
| CN(C)CCCNc1cc(O)c2c(c1O)C(=O)c1ccccc1C2=O | -23.1% [at 2.29 µM] (inactive) |  |
| COc1ccc(NC(=O)C(=O)NNC(=O)c2cccs2)c(OC)c1 |  | inactive |
| COc1ccc(-c2ccc(N)[n+](CCCC(=O)O)n2)cc1 |  | inactive |
| CCOC(=O)c1cnc(-c2ccccc2)nc1Oc1cccc(Cl)c1 |  | 2510 nM (active) |
| COc1ncc2nc(-c3cccs3)c(=O)n(CCC#N)c2n1 |  | 6310 nM (active) |
| COc1ccccc1CNc1ncncc1-c1ccc(C(=O)N(C)C)cc1 |  | 12600 nM (active) |
| Cc1cc2cc3c(C)cc(=O)oc3c(C)c2o1 |  | 1000 nM (active) |
| N#Cc1cccc(-c2nc(Nc3ccccc3)c3ccccc3n2)c1 |  | 1260 nM (active) |
| Cc1ccc(C(=O)N/N=C/c2ccc(S(=O)(=O)O)o2)c(Cl)c1 |  | inactive |
| CC(C)[C@H](CO)Nc1nc(Nc2cc(N)cc(Cl)c2)c2ncn(C(C)C)c2n1 |  | 501 nM (active) |
| CN(C)c1ncc2nc(-c3cccc(C#N)c3)c(=O)n(CCC#N)c2n1 |  | inactive |
| O=c1[nH]ncc2c3ccccc3n(Cc3ccccc3)c12 |  | 1000 nM (active) |
| O=C(c1cc(Br)ccc1O)c1cc(Br)ccc1O |  | 1000 nM (active) |
| Cc1nc2cnc(N3CCN(C)CC3)nc2n(C)c1=O |  | 12600 nM (active) |
| NC(=O)c1csc(-c2ccc(CO)o2)n1 | -13.1% [at 11.4 µM] (inactive) |  |
| Fc1ccc(Nc2nc(-c3ccoc3)nc3ccccc23)cc1 |  | 316 nM (active) |
| O=C(Nc1cccc(-c2nc3ncccc3o2)c1)c1sc2ccccc2c1Cl |  | 708 nM (active) |

| Structure (SMILES) | activity, negative = inhibition | AC50 |
| --- | --- | --- |
| C[C@@H]1NC(=O)C/C=C\[C@@H](C)[C@@H]2C=C[C@H](O)[C@@H](COC(=O)[C@H](C)NC(=O)C/C=C\[C@@H](C)[C@@H]3C=C[C@H](O)[C@@H](COC1=O)O3)O2 | -3.28% [at 11.4 µM] (inactive) |  |
| COc1ccc(N2CCN(CCNC(=O)C3CCN(S(=O)(=O)c4cccs4)CC3)CC2)cc1 |  | inactive |
| COc1ccc(NC(=O)C2c3cc(OC)c(OC)cc3C(=O)N(C)C2c2cccnc2)cc1OC (stereo not drawn) |  | inactive |
| CCN(C(=O)COc1cc(=O)n(C)c2ccccc12)c1cccc(Cl)c1 |  | 15800 nM (active) |
| COc1ccc(C(C(=O)NC2CCCC2)N(Cc2ccc(F)cc2)C(=O)c2ccn[nH]2)cc1OC (stereo not drawn) |  | inactive |
| CC(=O)N1CCC[C@@]2(CCN(Cc3ccccc3)C2)C1 |  | inactive |
| C/C(=N\Nc1nnc(C)c(=O)[nH]1)C(=O)O |  | inactive |
| CCOC(=O)Oc1c(OC)cc(C(=O)O[C@H]2C[C@H]3CN4CCc5c([nH]c6cc(OC)ccc56)[C@@H]4C[C@H]3[C@@H](C(=O)OC)[C@@H]2OC)cc1OC | -4.49% [at 25.6 µM] (inactive) |  |
| CC1(C)O[C@@H]2C[C@H]3[C@H]4C[C@H](F)C5=CC(=O)C=C[C@@]5(C)[C@@H]4[C@H](O)C[C@]3(C)[C@]2(C(=O)CO)O1 |  | inactive |
| CNc1nc(-c2ccccc2CN(C)C)nc2ccccc12 |  | 3160 nM (active) |
| NC([N-]/N=C/c1ccccn1)=[S]=[Fe].O=S(=O)(O)O | 15.8% [at 2.29 µM] (inactive) |  |
| Cc1cnc2cc(Cl)ccc2c1SCC(=O)O | -2.26% [at 2.29 µM] (inactive) |  |
| N#C/C(=C\c1ccccc1)c1nc2ncccc2[nH]1 |  | 1260 nM (active) |
| C#CCCCO/N=C1/[C@H]2O[C@@H]2[C@@H](O)[C@H]2[C@H]1CCn1c(=O)n([C@@H](CC)c3ccccc3)c(=O)n12 | -5% [at 11.4 µM] (inactive) |  |
| Cc1cccc(C)c1OC1(c2ccccc2)OC(=O)c2ccccc21 (stereo not drawn) |  | 20000 nM (active) |
| Cc1cc2nc3[nH]c4c(Cl)cc(Cl)cc4c3nc2cc1C |  | 631 nM (active) |
| C=CCN(CC=C)C(=S)NC(=O)c1ccc(OC)c(Br)c1 |  | 562 nM (active) |
| COc1cccc(OC)c1C(=O)NC(=S)N1CCN(c2ccc(C(F)(F)F)cc2[N+](=O)[O-])CC1 |  | inactive |
| CC(C)(C)N1C(=O)[C@H]2[C@H]3[C@H](O)[C@H](O)C/C(=N/OC[C@@H](O)COCc4ccco4)[C@@H]3CC[C@@H]2C1=O | 4.56% [at 11.4 µM] (inactive) |  |
| CCn1c2ccccc2c2nnc(NCCCO)nc21 |  | 1580 nM (active) |
| COc1ccccc1NC(=O)Nc1nc(-c2cccnc2)nc2ccccc12 |  | 2510 nM (active) |

| Structure (SMILES) | activity, negative = inhibition | AC50 |
| --- | --- | --- |
| CCN(CC)CC#CCC(C)(c1ccccc1)c1ccccc1 |  | inactive |
| COc1ccc2cc3cc(C(=O)NCc4ccccn4)oc3nc2c1 |  | 1000 nM (active) |
| COc1ccc(NC(=O)N2CCC3(CC2)CCN(C(=O)c2cccc(F)c2)CC3)cc1 |  | inactive |
| CCCCCC(=O)Nc1cccc(-c2nc3ncccc3o2)c1 |  | 2000 nM (active) |
| CCN(CC)C(=O)C(=O)N/N=C/c1cccc(Br)c1 |  | 10000 nM (active) |
| CSc1cccc(NC(=O)Nc2ccc(Cl)cc2)c1 |  | 5010 nM (active) |
| CCOC(=O)CSc1nc2c(cnn2-c2ccc(C)cc2)c(=O)[nH]1 |  | 562 nM (active) |
| COC(=O)N1CCC2(CCCN(Cc3nccs3)C2)CC1 |  | inactive |
| COC(=O)c1c(-c2cc(OC)c(OC)c(OC)c2)c2ccc(OCc3ccccn3)cc2c(=O)n1-c1ccc(N)cc1 |  | inactive |
| CCOc1ccc(C2=[N+]([O-])C(C)(C)N(O)C2(C)C)cc1 |  | inactive |
| Brc1ccccc1OCCOCCOc1cccc2cccnc12 |  | 2240 nM (active) |
| COc1ccc(/C=C(\C#N)C(N)=O)c(OC)c1 |  | 1580 nM (active) |
| N#Cc1cccc(NC(=O)N2CCC3(CC2)CCN(C(=O)c2csnn2)CC3)c1 |  | inactive |
| N[C@@](CC(=O)O)(Cc1ccccc1)C(=O)O | -13.4% [at 2.29 µM] (inactive) |  |
| Cc1cc(Cl)ccc1NC(=O)CN1CCC(C(O)(c2ccccc2)c2ccccc2)CC1 |  | inactive |
| O=C(CCc1ccccc1)NNC(=O)c1ccco1 |  | inactive |
| CC(=O)CC(=O)Nc1ccc2ccccc2c1 |  | 2000 nM (active) |
| Cc1ccc(S(=O)(=O)N(CC(=O)NCCC2=CCCCC2)Cc2ccccc2F)cc1 |  | inactive |
| CCOC(=O)c1[nH]c(COC(=O)CCOc2ccccc2OC)c(C(=O)OCC)c1C |  | 8910 nM (active) |
| c1csc(CNc2nc(-c3ccoc3)nc3ccccc23)c1 |  | 316 nM (active) |
| Cc1occc1C(=O)NNC(=O)Cc1ccccc1 |  | inactive |
